# From PubChem BioAssay (EPA / NIEHS)
# Several values for one entry are separate records, joined by “and”; a condition that tells them apart may be missing. Equal entries are not always repeated. Results filed as inconclusive are left out. Activity calls are given as the source filed them. How the source made its calls: active means hit-call score of the fitted dose curve at least 0.9, where 1 is the maximum; inconclusive means response in the unintended direction; inactive means score below 0.9.
# Experiment: ACEA_ER_AUC_viability: ACEA Biosciences xCELLigence Real-Time Cell Analysis on Estrogen Receptor Agonism for Viability (AID 2283782);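 further: continuous compound exposure with impedance area under curve over 80 h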
# Procedure: ACEA_ER is a cell-based, single-readout assay that uses T47D, a human breast cell line, with measurements taken at 80 hours after chemical dosing in a 96-well plate, although TO2 (mc0.srcf) used a 384-well plate. Differences in plate size can be ignored given data normalization.ACEA_ER_AUC_viability is one of two assay component(s) measured or calculated from the ACEA_ER assay. It is designed to make measurements of real-time cell-growth kinetics, a form of growth reporter, as detected with electrical impedance signals by Real-Time Cell Electrode Sensor (RT-CES) technology.Data from the assay component ACEA_ER_AUC_viability was analyzed in the positive analysis fitting direction relative to DMSO as the negative control and baseline of activity. Using a type of growth reporter, loss-of-signal activity can be used to understand changes in the viability. Furthermore, this assay endpoint can be referred to as a secondary readout, because this assay has produced multiple assay endpoints where this one serves a viability function. To generalize the intended target to other relatable targets, this assay endpoint is annotated to the cell cycle intended target family, where the subfamily is cytotoxicity.
# The xCELLigence system Multi-E-Plate stations were used to measure the time-dependent response to chemicals. Each compound was tested in an eight-point, 1:4 serial dilution series starting at a maximum final concentration of 100 uM. A maximum starting concentration of 0.5% DMSO was present in the 100 uM chemical samples and was diluted along with the test article dilution series. The screen was performed in biological duplicate using two separate, 96-well, E-Plates 96 for each dilution series (n = 2). Positive controls (MG132 and E2) and a negative control (assay media) were tested in quadruplicate on each testing plate. Then, 0.5% and 0.125% DMSO were tested in duplicates in each plate to serve as solvent controls for the 2 highest concentrations of testing compounds: 100 uM and 25 uM. Reference compounds were tested with 8 concentrations with 1:5 serial dilutions. All screening was carried out by ACEA Biosciences, Inc. (San Diego, CA). T-47D cells purchased from ATCC were maintained in RPMI1640 media supplemented with 10% characterized fetal bovine serum (FBS). Before screening, T-47D cells were preconditioned in assay medium: phenol red-free RPMI1640 supplemented with 10% charcoal-stripped FBS. Cells were then detached and seeded in E-Plates 96 in assay medium. After overnight monitoring of growth once every hour, compounds were added to […] cells and remained in the medium until the end of the experiment. Cellular responses were then recorded once every 5 min for the first 5 h, and once every hour for an additional 100 h.
Structure (SMILES),AC50,outcome
Cn1sc(Cl)cc1=O,86.9 µM (active),
Clc1nc(Cl)nc(Cl)n1,,inactive
CC(=O)OC(c1ccccc1)C(Cl)(Cl)Cl (stereo not given),,inactive
C=C(C)C#N,,inactive
C=CC(=O)OCCCCCC(C)C,,inactive
CCOP(=S)(OCC)SCCS(=O)(=O)CC,57.6 µM (active),
Cc1cc(Cl)ccc1O[C@H](C)C(=O)O,,inactive
COC(=O)c1sccc1S(=O)(=O)NC(=O)Nc1nc(C)nc(OC)n1,,inactive
CC(=[OH+])/C=C(/C)[O-].CC(=[OH+])/C=C(/C)[O-].CC(=[OH+])/C=C(/C)[O-].[Al],72.6 µM (active),
CCC(=O)C(CC(C)N(C)C)(c1ccccc1)c1ccccc1 (stereo not given),36.2 µM (active),
CCc1ccccc1C,,inactive
Oc1cccc2cccnc12,,inactive
CCC(C)c1cccc(C(C)CC)c1O (stereo not given),77.1 µM (active),
O=C(O)CCC(F)(C(F)(F)F)C(F)(F)F,,inactive
C[C@@H](Oc1ccc(Cl)cc1Cl)C(=O)O,,inactive
CC(C)c1ccc(CO)cc1,,inactive
O=P(O)(O)c1ccccc1,,inactive
ClC1(Cl)C2(Cl)C3(Cl)C4(Cl)C(Cl)(Cl)C5(Cl)C3(Cl)C1(Cl)C5(Cl)C24Cl (stereo not given),,inactive
CCN(CC)C(=O)Cl,,inactive
ClC(Cl)=C(Cl)C(Cl)=C(Cl)Cl,,inactive

Structure (SMILES),AC50,outcome
CC(C)CCCCCCOC(=O)c1ccccc1C(=O)OCCCCCCC(C)C,40.9 µM (active),
C(=NC1CCCCC1)=NC1CCCCC1,28.6 µM (active),
COC[C@H](C)N(C(=O)CCl)c1c(C)csc1C,,inactive
CCOC(=O)Nc1cccc(OC(=O)Nc2ccccc2)c1,,inactive
CC12CC1(C)C(=O)N(c1cc(Cl)cc(Cl)c1)C2=O (stereo not given),,inactive
O=C/C=C/c1ccccc1,,inactive
CC(C)(OO)c1ccccc1,14.7 µM (active),
O=[N+]([O-])c1c(Cl)c(Cl)cc(Cl)c1Cl,,inactive
O=C1C2(Cl)C3(Cl)C4(Cl)C(Cl)(Cl)C5(Cl)C3(Cl)C1(Cl)C5(Cl)C24Cl (stereo not given),10.4 µM (active) and 7.76 µM (active) and 8.91 µM (active),
CCOP(=S)(OCC)Oc1nc(Cl)c(Cl)cc1Cl,87.6 µM (active),
CN(C)N=O,,inactive
CC(=O)[O][Hg][c]1ccccc1,1.32 µM (active),
COc1ccc(OC)c(C=O)c1,50 µM (active),
Oc1c(I)cc(I)cc1I,87.9 µM (active),
CCOP(OCC)OCC,,inactive
CC1CN1P(=O)(N1CC1C)N1CC1C (stereo not given),64.1 µM (active),
CCCCCCCCCCCCCCCC[n+]1ccccc1,5.69 µM (active),
COP(=S)(OC)Oc1cc(Cl)c(Cl)cc1Cl,88 µM (active),
CC(C)(c1ccccc1)c1ccc(O)c(C(C)(C)c2ccccc2)c1,8.68 µM (active),
Nc1ccc(Cl)cc1C(=O)c1ccccc1,,inactive
